# “And” between values parts separate entries of the source, which are not always exact repeats. Equal entries are not always repeated. Some structures have more than one record in an assay (separate samples or runs), and their calls can disagree. The source made the active and inactive calls. Rule for the calls: active = hit-call score of the fitted dose curve at least 0.9, where 1 is the maximum; inactive = score below 0.9.
# Experiments:
# [1] = read-out: C-C motif chemokine 2 (Homo sapiens) (UniProt P13500); assay: BSK_KF3CT_MCP1: BioMAP Diversity Plus: KF3CT Assay for Monocyte Chemoattractant Protein 1 (MCP1/CCL2) Biomarker Activity (AID 2283073); conditions: primary human keratinocytes with fibroblasts; actives raise or lower the signal
# In short: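 ELISA read-out of MCP-1, 24 h post-dose, in primary human skin keratinocytes co-cultured with fibroblasts. Parallel SRB staining monitors cytotoxicity; changes fitted both directions relative to DMSO.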
# [2] = read-out: Matrix Metallopeptidase 9 (MMP9), MMP9 (gene 4318); assay: BSK_KF3CT_MMP9: BioMAP Diversity Plus: KF3CT Assay for Matrix Metallopeptidase 9 (MMP9) Biomarker Activity (AID 2283074); conditions: primary human keratinocytes with fibroblasts; actives raise or lower the signal;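 for AC50: MMP9 protein level quantified by ELISA in the co-culture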
# In short: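 Human keratinocyte/foreskin fibroblast co-culture; compound added; 24 h; MMP-9 by ELISA; bidirectional fit vs DMSO baseline.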
# [3] = read-out: urokinase plasminogen activator (uPA), PLAU (gene 5328); assay: BSK_KF3CT_uPA: BioMAP Diversity Plus: KF3CT Assay for urokinase plasminogen activator (uPA) Biomarker Activity (AID 2283075); conditions: primary human keratinocytes with fibroblasts; actives raise or lower the signal
# In short: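 ELISA readout of uPA, analyzed for signal gain or loss relative to DMSO, from a human primary keratinocyte–foreskin fibroblast co-culture measured 24 h after chemical treatment.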
# CD40, CD40 (gene 958) [4] = assay: BSK_LPS_CD40: BioMAP Diversity Plus: LPS Assay for CD40 Biomarker Activity (AID 2283076); conditions: primary human HUVEC with PBMC; actives raise or lower the signal
# In short: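 In the LPS system of human endothelial cells with peripheral blood mononuclear cells, CD40 levels were read by ELISA 24 h post-treatment. Signal changes in either direction were fitted against the DMSO baseline, with parallel SRB protein staining.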
# [5] = read-out: E-selectin (Homo sapiens) (UniProt P16581); assay: BSK_LPS_Eselectin: BioMAP Diversity Plus: LPS Assay for Eselectin Biomarker Activity (AID 2283077); conditions: primary human HUVEC with PBMC; actives raise or lower the signal
# In short: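 E-selectin ELISA on LPS-stimulated endothelial cell/PBMC co-cultures, read 24 h post-treatment; gains and losses fitted against DMSO. Parallel SRB staining (0.1% SRB after 10% TCA fixation, 560 nm) flags overt cytotoxicity.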
# [6] = read-out: Interleukin-8 (IL8), CXCL8 (gene 3576); assay: BSK_LPS_IL8: BioMAP Diversity Plus: LPS Assay for Interleukin-8 (IL8) Biomarker Activity (AID 2283078); conditions: primary human HUVEC with PBMC; actives raise or lower the signal
# In short: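 ELISA read-out of IL-8 after 24 h chemical treatment of LPS-activated endothelial/PBMC human primary co-cultures. Changes either up or down relative to DMSO; overt cytotoxicity checked by sulforhodamine B staining in parallel wells.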
# [7] = BSK_LPS_SRB: Viability Assessment in the BioMAP Diversity Plus: LPS Assay (AID 2283079); conditions: primary human HUVEC with PBMC;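 note: total protein by sulforhodamine B absorbance as a cytotoxicity measure; measured one day after compound addition; fitted in both directions against DMSO so loss or gain of signal counts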
# In short: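 SRB viability endpoint: cells fixed with 10% TCA, stained with 0.1% SRB, read at 560 nm, 24 h post-dose. HUVEC/PBMC co-culture; signal change in either direction scored relative to DMSO.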
# [8] = read-out: Interleukin-1 alpha (IL1a), IL1A (gene 3552); assay: BSK_LPS_IL1a: BioMAP Diversity Plus: LPS Assay for Interleukin-1 alpha (IL1a) Biomarker Activity (AID 2283080); conditions: primary human HUVEC with PBMC; actives raise or lower the signal
# In short: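 Readout is IL-1a level by ELISA, 24 h post-dose, fitted as gain or loss relative to DMSO. System: LPS-activated human primary co-culture of vascular endothelium and peripheral blood mononuclear cells, with parallel SRB total-protein cytotoxicity.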
# [9] = read-out: Monocyte Chemoattractant Protein-1 (MCP1), CCL2 (gene 6347); assay: BSK_LPS_MCP1: BioMAP Diversity Plus: LPS Assay for Monocyte Chemoattractant Protein-1 (MCP1) Biomarker Activity (AID 2283081); conditions: primary human HUVEC with PBMC; actives raise or lower the signal;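 for AC50: secreted MCP-1 protein quantified by ELISA in culture supernatant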
# In short: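 Secreted MCP-1 read by ELISA at 24 h post-dosing in an LPS-activated co-culture of endothelial cells with peripheral blood mononuclear cells. Fits run in both directions, DMSO as baseline; parallel SRB staining tracks overt cytotoxicity.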
# [10] = BSK_LPS_PGE2: BioMAP Diversity Plus: LPS Assay for Prostaglandin E2 (PGE2) Biomarker Activity (AID 2283082); conditions: primary human HUVEC with PBMC; actives raise or lower the signal;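 for AC50: secreted prostaglandin E2 measured by ELISA in LPS-stimulated co-culture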
# In short: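 LPS-activated HUVEC/PBMC co-culture; cmpd dosed, 24 h; PGE2 by ELISA; bidirectional fit vs DMSO; SRB (0.1%, TCA-fixed, 560 nm) in parallel plates for overt cytotox.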
# [11] = read-out: Macrophage colony-stimulating factor (MCSF), CSF1 (gene 1435); assay: BSK_LPS_MCSF: BioMAP Diversity Plus: LPS Assay for Macrophage colony-stimulating factor (MCSF) Biomarker Activity (AID 2283083); conditions: primary human HUVEC with PBMC; actives raise or lower the signal
# In short: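 Bidirectional fitting against DMSO was applied to M-CSF levels read by ELISA at 24 h post-dose. The system pairs human umbilical vein endothelium with peripheral blood mononuclear cells; parallel SRB staining tracked cytotoxicity.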
# [12] = read-out: Tissue Factor, F3 (gene 2152); assay: BSK_LPS_TissueFactor: BioMAP Diversity Plus: LPS Assay for Tissue Factor Biomarker Activity (AID 2283084); conditions: primary human HUVEC with PBMC; actives raise or lower the signal
# In short: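 Compound was added to an endothelial cell/PBMC co-culture, and after 24 h tissue factor (CD142) was read by ELISA. Gain or loss of signal was fitted against a DMSO baseline, and parallel SRB staining (560 nm) tracked overt cytotoxicity.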
# [13] = read-out: Tumor necrosis factor (Homo sapiens) (UniProt P01375); assay: BSK_LPS_TNFa: BioMAP Diversity Plus: LPS Assay for Tumour Necrosis Factor alpha (TNFa) Biomarker Activity (AID 2283085); conditions: primary human HUVEC with PBMC; actives raise or lower the signal
# In short: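 Read-out is ELISA of TNFa in primary human endothelial cell–PBMC co-cultures at 24 h after compound. Activity in either direction was fitted against DMSO.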
# [14] = read-out: Vascular cell adhesion molecule 1 (VCAM1), VCAM1 (gene 7412); assay: BSK_LPS_VCAM1: BioMAP Diversity Plus: LPS Assay for Vascular cell adhesion molecule 1 (VCAM1) Biomarker Activity (AID 2283086); conditions: primary human HUVEC with PBMC; actives raise or lower the signal
# In short: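 HUVEC + PBMC co-culture, LPS system; compound 24 h; VCAM-1 by ELISA; bidirectional fit vs DMSO control; parallel SRB (0.1%, TCA-fixed, 560 nm) for cytotoxicity.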
# CD38, CD38 (gene 952) = assay: BSK_SAg_CD38: BioMAP Diversity Plus: SAg Assay for CD38 Biomarker Activity (AID 2283087); conditions: primary human HUVEC with PBMC; actives raise or lower the signal
# In short: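 Human HUVEC plus PBMC co-culture stimulated with superantigen; CD38 measured by ELISA 24 h after chemical dosing. Fluorescence read-out, bidirectional fit against DMSO; cytotoxicity tracked in parallel by SRB and Alamar Blue.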
# CD40, CD40 (gene 958) [15] = assay: BSK_SAg_CD40: BioMAP Diversity Plus: SAg Assay for CD40 Biomarker Activity (AID 2283088); conditions: primary human HUVEC with PBMC; actives raise or lower the signal
# In short: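 CD40 is measured by fluorescence ELISA in an endothelial/PBMC primary human co-culture at 24 h post-dose. Fitting is bidirectional, DMSO baseline. Parallel SRB staining (560 nm) flags cytotoxicity.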
# CD69, CD69 (gene 969) = assay: BSK_SAg_CD69: BioMAP Diversity Plus: SAg Assay for CD69 Biomarker Activity (AID 2283089); conditions: primary human HUVEC with PBMC; actives raise or lower the signal;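 for AC50: cell surface CD69 protein quantified by ELISA with fluorescence detection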
# In short: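 Primary human vascular co-culture (umbilical vein endothelium with peripheral blood mononuclear cells) exposed to test chemical for 24 h. CD69 levels quantified by fluorescence ELISA; DMSO served as negative control for bidirectional fitting.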
# [16] = read-out: E-selectin (Homo sapiens) (UniProt P16581); assay: BSK_SAg_Eselectin: BioMAP Diversity Plus: SAg Assay for Eselectin Biomarker Activity (AID 2283091); conditions: primary human HUVEC with PBMC; actives raise or lower the signal
# In short: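 Cell-surface E-selectin is read by ELISA at 24 h in the SAg co-culture of HUVEC and PBMC. Curves are fitted in both directions relative to DMSO. Parallel SRB total-protein staining tracks overt toxicity.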
# [17] = read-out: Transforming growth factor beta 1 (TGFb1), TGFB1 (gene 7040); assay: BSK_KF3CT_TGFb1: BioMAP Diversity Plus: KF3CT Assay for Transforming growth factor beta 1 (TGFb1) Biomarker Activity (AID 2283072); conditions: primary human keratinocytes with fibroblasts; actives raise or lower the signal
# In short: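 Primary human skin cells (keratinocytes, foreskin fibroblasts) were co-cultured, exposed to test chemical and sampled at 24 h. TGF-b1 levels were measured by ELISA and fitted bidirectionally relative to DMSO.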
# [18] = read-out: Monocyte Chemoattractant Protein-1 (MCP1), CCL2 (gene 6347); assay: BSK_SAg_MCP1: BioMAP Diversity Plus: SAg Assay for Monocyte Chemoattractant Protein-1 (MCP1) Biomarker Activity (AID 2283090); conditions: primary human HUVEC with PBMC; actives raise or lower the signal
# In short: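 MCP-1 levels in the endothelial–PBMC SAg co-culture were quantified by ELISA at 24 h post-dosing; both increases and decreases versus DMSO scored. Cytotoxicity monitored by SRB total protein in parallel cultures.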
# Sequence of Tumor necrosis factor (Homo sapiens) (P01375 whole entry, looked up): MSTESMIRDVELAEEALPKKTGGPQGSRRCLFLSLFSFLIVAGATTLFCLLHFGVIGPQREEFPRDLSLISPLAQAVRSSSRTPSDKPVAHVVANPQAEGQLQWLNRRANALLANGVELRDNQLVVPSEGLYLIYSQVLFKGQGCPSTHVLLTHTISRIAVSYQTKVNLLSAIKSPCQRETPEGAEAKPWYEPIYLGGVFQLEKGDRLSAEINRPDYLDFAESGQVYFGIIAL
# Sequence of E-selectin (Homo sapiens) (P16581 whole entry, looked up): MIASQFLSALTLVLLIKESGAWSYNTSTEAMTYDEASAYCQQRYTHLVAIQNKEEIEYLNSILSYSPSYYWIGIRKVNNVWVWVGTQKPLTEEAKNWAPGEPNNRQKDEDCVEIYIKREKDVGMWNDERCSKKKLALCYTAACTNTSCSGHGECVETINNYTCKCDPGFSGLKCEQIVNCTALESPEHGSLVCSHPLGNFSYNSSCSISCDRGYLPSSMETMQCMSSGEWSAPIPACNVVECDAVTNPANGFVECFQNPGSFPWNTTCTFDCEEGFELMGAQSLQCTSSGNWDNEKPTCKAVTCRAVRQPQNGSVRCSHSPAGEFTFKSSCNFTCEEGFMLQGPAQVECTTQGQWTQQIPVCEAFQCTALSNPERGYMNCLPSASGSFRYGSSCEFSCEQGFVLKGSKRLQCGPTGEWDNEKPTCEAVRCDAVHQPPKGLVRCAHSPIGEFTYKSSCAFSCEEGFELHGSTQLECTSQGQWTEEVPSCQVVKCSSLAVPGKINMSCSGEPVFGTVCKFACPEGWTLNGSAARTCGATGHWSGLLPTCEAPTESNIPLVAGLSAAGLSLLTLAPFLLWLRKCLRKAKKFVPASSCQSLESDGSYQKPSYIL
compound,measurement,setting,value
O=C(O)C(F)(F)OC(F)(F)C(F)(F)OC(F)(F)C(F)(F)OC(F)(F)C(F)(F)C(F)(F)C(F)(F)F,AC50,[1],8.05 µM (active) and 8.01 µM (active)
same,AC50,[2],8.13 µM (active) and 8.24 µM (active)
same,AC50,[3],14.5 µM (active) and 15.7 µM (active)
same,AC50,"CD40, CD40 (gene 958) [4]",30 µM (active) and 36.5 µM (active)
same,AC50,[5],54.1 µM (active) and 50.8 µM (active)
same,AC50,[6],47.5 µM (active) and 26 µM (active)
same,AC50,[7],54.4 µM (active) and 50.9 µM (active)
same,AC50,[8],44.4 µM (active) and 40.1 µM (active)
same,AC50,[9],52.4 µM (active) and 46.7 µM (active)
same,AC50,[10],37.8 µM (active) and 25.8 µM (active)
same,AC50,[11],55.1 µM (active) and 44.7 µM (active)
same,AC50,[12],54.8 µM (active) and 30 µM (active)
same,AC50,[13],50 µM (active) and 46.4 µM (active)
same,AC50,[14],45.6 µM (active) and 48.4 µM (active)
same,AC50,"CD38, CD38 (gene 952)",45.5 µM (active) and 47.5 µM (active)
same,AC50,"CD40, CD40 (gene 958) [15]",43.7 µM (active) and 45.3 µM (active)
same,AC50,"CD69, CD69 (gene 969)",42.8 µM (active) and 32 µM (active)
same,AC50,[16],45.4 µM (active) and 49.9 µM (active)
Cc1cccc2c1ccc1ccccc12,outcome,[17],inactive
same,outcome,[1],inactive
same,outcome,[2],inactive
same,outcome,[3],inactive
same,outcome,"CD40, CD40 (gene 958) [4]",inactive
same,outcome,[5],inactive
same,outcome,[6],inactive
same,outcome,[7],inactive
same,outcome,[8],inactive
same,outcome,[9],inactive
same,outcome,[10],inactive
same,outcome,[11],inactive
same,AC50,[12],3.97 µM (active)
same,outcome,[13],inactive
same,outcome,[14],inactive
same,outcome,"CD38, CD38 (gene 952)",inactive
same,outcome,"CD40, CD40 (gene 958) [15]",inactive
same,outcome,"CD69, CD69 (gene 969)",inactive
same,outcome,[16],inactive
O=P(O)(O)CCC(F)(F)C(F)(F)C(F)(F)C(F)(F)C(F)(F)C(F)(F)F,outcome,[1],inactive
same,outcome,[2],inactive
same,outcome,[3],inactive
same,outcome,"CD40, CD40 (gene 958) [4]",inactive
same,outcome,[5],inactive
same,outcome,[6],inactive
same,outcome,[7],inactive
same,outcome,[8],inactive
same,outcome,[9],inactive
same,outcome,[10],inactive
same,outcome,[11],inactive
same,AC50,[12],5.95 µM (active)
same,outcome,[12],inactive
same,outcome,[13],inactive
same,outcome,[14],inactive
same,outcome,"CD38, CD38 (gene 952)",inactive
same,outcome,"CD40, CD40 (gene 958) [15]",inactive
same,outcome,"CD69, CD69 (gene 969)",inactive
same,outcome,[18],inactive
same,outcome,[16],inactive

# — PubChem BioAssay (EPA / NIEHS)
